From PubChem BioAssay (NCI)
Compounds without any hit were thinned out: in the full panel of roughly 83,000, 20% have a hit.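 Plates (96-well) were seeded with cells, treated with compound at one concentration, and incubated for 48 hours before percent growth was determined.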 Values without a mark were called inactive. The source made the active and inactive calls.

tested on: HCT-116 colon; test: NCI-60 one-dose screen, 48 h (100 = growth as untreated, 0 = no growth, -100 = all killed); details: 10 µM unless noted
Description: Growth inhibition of the HCT-116 human tumor cell line is measured as a screen for anti-cancer activity. Cells are grown in 96 well plates and exposed to the test compound for 48 hours. Compounds are tested at a single concentration, which is 10^-5 M for most compounds. The reported endpoint is percent growth (GI% or GIPRCNT), where numbers from 0 - 100% represent growth inhibition, and numbers from -100% - 0 represent cell death. For example, a value of 40 represents 60% growth inhibition. A value of 0 means no net growth occurred over the course of the experiment. A value of -40 indicates 40% of cells at the beginning of the experiment died by the end of the experiment. A value of -100 means all cells are dead at the end of the experiment.
NCI-60 Human Tumor Cell Lines Screen was performed using the standard one-dose NCI protocol, which is described in more detail at https://dtp.cancer.gov/discovery_development/nci-60/default.htm.
Compounds with GIPRCNT values below 10 were considered active. Activity score was based on GIPRCNT using the following formula: […]
Score is 0 for GIPRCNT values of 100 or above, 50 for GIPRCNT values of 0, and 100 for GIPRCNT values of -100.

Question: How did the growth turn out when C=C1C(=O)O[C@H]2[C@H]1CC/C(COC(=O)c1c[nH]c3ccccc13)=C\CC[C@@]1(C)O[C@@H]21 was run?
Answer: -86.1% (active)

Question: With Cc1nccc2c3ccc(OCc4cn(-c5ccccc5)nn4)cc3n(CCCc3ccccc3)c12 as the compound, how does the growth read?
Answer: 54%

Question: Which growth does the source give for C=C(C)[C@@H]1CC[C@]2(C(=O)NCCCO)CC[C@]3(C)[C@H](CC[C@@H]4[C@@]5(C)CCCNC(C)(C)[C@@H]5CC[C@]43C)[C@@H]12 here?
Answer: 53.7%

Question: Which growth does the source give for C=C1C(=O)O[C@H]2[C@H]1CC/C(COC(=O)c1cccnc1N)=C\CC[C@@]1(C)O[C@@H]21 here?
Answer: 3.94% (active)

Question: How did the growth turn out when CCOC(=O)c1c(C)nc2c(c1N)/C(=C/c1cccs1)C(=O)N2Cc1ccccc1 was run?
Answer: 34.9%

Question: CCOC(=O)C(=Cc1c(-c2ccccc2)[nH]c2ccccc12)C(=O)OCC was tested. Which growth did it give?
Answer: 41%

Question: How did the growth turn out when C=C(C)[C@@H]1CC[C@]2(C(=O)n3ccnc3)CC[C@]3(C)[C@H](CC[C@@H]4[C@@]5(C)CCCNC(C)(C)[C@@H]5CC[C@]43C)[C@@H]12 was run?
Answer: -76.7% (active)

Question: With Cc1c(Br)cccc1NC(=O)c1sc2nc3c(cc2c1N)CN(Cc1ccccc1)CC3 as the compound, how does the growth read?
Answer: 16.8%

Question: How did the growth turn out when Cc1cc(Cl)cc(CN(Cc2ccccc2)Cc2c(O)ccc3ccccc23)c1O was run?
Answer: 111%

Question: With COc1ccc2[nH]c(-c3ccccc3)c(C=C(C#N)C#N)c2c1 as the compound, how does the growth read?
Answer: 23.5%

Question: Which growth does the source give for O=S(=O)(O)c1ccc(N=NSc2ccc3ccccc3c2)cc1 here?
Answer: 85.8%

Question: With COc1ccc(C(=O)c2cc(OC)c(C)c(OC)c2)cc1OC(=O)CCl as the compound, how does the growth read?
Answer: 10.2%

Question: Fc1ccc(N/N=C/c2ccc(-n3cccn3)cc2)cc1 was tested. Which growth did it give?
Answer: 91.9%

Question: Which growth does the source give for O=C1c2ccccc2C(=O)c2c1oc1c2c(=O)[nH]c2ccccc21 here?
Answer: 55.5%

Question: With CN(C)CCCn1c2c(c3cc(-c4ccco4)ccc3c1=O)C(=O)c1ccccc1-2 as the compound, how does the growth read?
Answer: 26.6%

Question: CC(C)(C)c1ccc(O)c(Cc2cc(C(C)(C)C)ccc2O)c1 was tested. Which growth did it give?
Answer: 88.6%

Question: With NC(=O)C(O)(c1ccccc1)c1ccccc1 as the compound, how does the growth read?
Answer: 103%

Question: Which growth does the source give for C#C[C@@]1(O)[C@@H](CO)O[C@@H](n2cc(I)c3c(N)ncnc32)[C@@H]1O here?
Answer: 0.762% (active)

Question: For COc1cc(-c2csc(NC(=O)Nc3ccc(Cl)cc3)n2)cc(OC)c1OC, which growth is on record?
Answer: 17.8%

Question: Which growth does the source give for Nc1ccc(C(=O)Nc2cccc(C(=O)Nc3ccc4c(O)c(N=Nc5ccc(N=Nc6ccc(S(=O)(=O)O)cc6)cc5)c(S(=O)(=O)O)cc4c3)c2)cc1 here?
Answer: 91.8%

Question: With CCOC(=O)c1sc(/N=C2\NC(=O)/C(=C/c3ccc(N4CCN(C)CC4)cc3)S2)nc1C as the compound, how does the growth read?
Answer: 103%

Question: Which growth does the source give for CCCCn1c(=O)c(/C=C/C(=O)/C=C/c2ccc(OC)cc2)cc2cc(Cl)ccc21 here?
Answer: -67.1% (active)

Question: Which growth does the source give for COc1ccc(/C(=N\O)c2cc(C)c(OC)c(C)c2)cc1O here?
Answer: 6.63% (active)

Question: How did the growth turn out when Cc1nc2sc(C(=O)Nc3ccccc3)c(N)c2cc1C(C)O (stereo not given) was run?
Answer: 30.2%

Question: How did the growth turn out when COc1cc(NC(=O)COc2cc(C)nc3ccc(OC)cc23)cc(OC)c1 was run?
Answer: 90.2%

Question: With NC(=N\N=C\c1ccccc1O)/C(N)=N/N=C/c1ccccc1O as the compound, how does the growth read?
Answer: 81.3%

Question: For CCCCc1nc(Cl)c(C2CC(c3ccc(Cl)cc3)=NN2c2cc(Cl)cc(Cl)c2)[nH]1 (stereo not given), which growth is on record?
Answer: 63.9%

Question: Which growth does the source give for CCc1c(C(=O)N[C@@H](C(=O)OCc2ccccc2)C(C)O)[nH]c2ccc(Cl)cc12 (stereo not given in full) here?
Answer: 18.9%

Question: How did the growth turn out when Nc1c(C(=O)Nc2ccccn2)sc2nc3c(cc12)C(=O)CCC3 was run?
Answer: 26.3%

Question: Which growth does the source give for COc1ccc(-c2[nH]c3ccc(OC)cc3c2C=C(C#N)C#N)cc1 here?
Answer: 19%

Question: For CCOC(=O)c1c(C(F)(F)F)n([O-])c2ccc(Cl)cc2[n+]1=O, which growth is on record?
Answer: -62.8% (active)

Question: How did the growth turn out when O=C1Nc2ccccc2C12C=C(c1ccccc1)Nc1c2c(-c2ccccc2)nn1-c1ccccc1 (stereo not given) was run?
Answer: 48.6%

Question: How did the growth turn out when COc1ccc(NC(=O)Nc2ccc(Nc3nc(C)cc(Nc4ccc(C)cc4)n3)cc2)cc1 was run?
Answer: -91.6% (active)

Question: With O=C(CSC(=S)N1CCCCC1)Nc1ccccc1 as the compound, how does the growth read?
Answer: 92.4%

Question: How did the growth turn out when C=C1C(=O)O[C@H]2[C@H]1CC/C(COC(=O)CCC(=O)OC/C1=C/CC[C@@]3(C)O[C@H]3[C@H]3OC(=O)C(=C)[C@@H]3CC1)=C\CC[C@@]1(C)O[C@@H]21 was run?
Answer: -43% (active)

Question: With CN(C)[C@@H]1C(=O)C(C(N)=O)=C(O)[C@@]2(O)C(=O)C3=C(O)c4c(O)cc(CN5CCc6ccccc6C5)c(Cl)c4C[C@H]3C[C@@H]12 as the compound, how does the growth read?
Answer: -90.5% (active)

Question: Which growth does the source give for O=C1[C@@H](OS(=O)(=O)CC(F)(F)F)[C@H](c2ccc(F)cn2)N1c1cc2c3ccccc3ccc2c2ccccc12 here?
Answer: 79.3%

Question: How did the growth turn out when CCOc1ccc(C2N(c3cc(OC)c(OC)c(OC)c3)C(=O)C2(F)F)cc1 (stereo not given) was run?
Answer: 8.92% (active)

Question: For CCCCCCCCCCCCCC1=NCC[N+]1(CCO)Cc1ccccc1 (stereo not given), which growth is on record?
Answer: -90.8% (active)

Question: How did the growth turn out when C=C(C)[C@@H]1CC[C@]2(C(=O)O)CC[C@]3(C)[C@H](CC[C@@H]4[C@@]5(C)C[C@@H](CC#Cc6ccccc6)C(=O)C(C)(C)[C@@H]5CC[C@]43C)[C@@H]12 was run?
Answer: 9.07% (active)
